Assays:
Settings in all cases: concentration: 1 μM, replicates: in singlicate; n = 1
EPHA7 = system: EPHA7
EPHA8 = system: EPHA8
EPHB1 = system: EPHB1
EPHB2 = system: EPHB2
EPHB3 = system: EPHB3
EPHB4 = system: EPHB4
EPHB6 = system: EPHB6
ERBB2 = system: ERBB2
ERBB3 = system: ERBB3
ERBB4 = system: ERBB4
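Note: KINOMEscan kinase panel screen.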

| Structure (SMILES) | %Inh (EPHA7) | %Inh (EPHA8) | %Inh (EPHB1) | %Inh (EPHB2) | %Inh (EPHB3) | %Inh (EPHB4) | %Inh (EPHB6) | %Inh (ERBB2) | %Inh (ERBB3) | %Inh (ERBB4) |
| --- | --- | --- | --- | --- | --- | --- | --- | --- | --- | --- |
| CN(c1ccc(NC(=O)Nc2cccc(Cl)c2)cc1)c1ccnc(N)n1.Cl [GW830707] | 40% | 22% | 34% | 36% | 62% | 61% | 76% | 0% | 17% | 29% |
| COc1cc(Nc2ccnc3cc(-c4ccncc4)ccc23)cc(OC)c1OC.Cl [GW494610] | 0% | 99.2% | 74% | 57% | 0% | 50% | 98% | 49% | 50% | 5% |
| Cl.O=C(Nc1ccc(Oc2ccc3[nH]c(NC(=O)c4ccco4)nc3c2)cc1)Nc1cc(C(F)(F)F)ccc1F [GW683134] | 86% | 99.5% | 70% | 72% | 24% | 60% | 93.7% | 9% | 0% | 29% |
| O=C(O)C(F)(F)F.O=c1[nH]ccc2nc(N[C@@H]3CCNC3)nc(Nc3cc(Cl)cc(Cl)c3)c12 [GSK2188764] | 1% | 5% | 28% | 1% | 4% | 6% | 17% | 4% | 0% | 0% |
| Nc1ncc(-c2ccc3nccc(-c4ccncc4)c3c2)cc1S(=O)(=O)N1CCCCC1 [GSK1693850] | 3% | 8% | 0% | 15% | 0% | 8% | 43% | 31% | 0% | 20% |
| O=C(O)C(F)(F)F.O=c1[nH]ccc2nc(N[C@@H]3CCNC3)nc(Nc3ccc4c(c3)S(=O)(=O)CC4)c12 [GSK2181306] | 27% | 24% | 9% | 0% | 5% | 8% | 19% | 8% | 0% | 0% |
| CCn1cnc2c(NCc3ccccc3)ncnc21 [SKF-96418] | 0% | 0% | 0% | 0% | 0% | 0% | 0% | 24% | 28% | 4% |
| COc1ccc(C2=C(Nc3cccc(O)c3)C(=O)NC2=O)cc1 [SB-390766] | 4% | 11% | 9% | 87% | 5% | 0% | 10% | 11% | 0% | 12% |
| Cc1ccc(O)cc1Nc1ccnc2ccc(C(C)(C)C)cc12 [GW856805] | 0% | 98.2% | 97.4% | 92.5% | 100% | 97.1% | 24% | 32% | 15% | 24% |
| CCOc1nccc(-c2c(-c3ccc(F)cc3)ncn2C2CCNCC2)n1 [SB-249175] | 0% | 0% | 0% | 11% | 0% | 0% | 14% | 5% | 36% | 30% |
| Cl.Cl.NC(CNC(=O)c1cc(Br)c(-c2ccnc3[nH]ccc23)s1)c1ccccc1 (centres unmarked) [GSK1322949] | 10% | 24% | 27% | 15% | 0% | 3% | 75% | 24% | 18% | 0% |
| Cc1ccc(NC(=O)c2ccnc(N3CCCCC3)c2)cc1-c1ccc(C(=O)NCC2CC2)cc1 [GW775610] | 0% | 0% | 0% | 0% | 0% | 0% | 5% | 21% | 0% | 19% |
| COc1cccc(-c2nc(-c3ccccc3)[nH]c2-c2ccncc2)c1 [SB-610250] | 9% | 25% | 16% | 0% | 24% | 0% | 22% | 31% | 20% | 0% |
| Fc1cc(Cl)ccc1Nc1ccnc2cc(-c3ccc(CN4CCOCC4)o3)ccc12 [GW560109] | 59% | 90.2% | 50% | 44% | 15% | 55% | 91.7% | 34% | 80% | 25% |
| COc1cc(Nc2nccc(N3CCC(NS(=O)(=O)c4ccc(NC(C)=O)cc4)CC3)n2)cc(OC)c1OC [GSK1379825] | 0% | 11% | 6% | 30% | 55% | 38% | 96.8% | 18% | 38% | 20% |
| CN(c1ccc2c(c1)nc(NCc1ccccc1)n2C)c1ccnc(Nc2ccc(CS(C)(=O)=O)cc2)n1.Cl [GW811603] | 20% | 47% | 0% | 0% | 0% | 2% | 87% | 35% | 28% | 17% |

| Structure (SMILES) | %Inh (EPHA7) | %Inh (EPHA8) | %Inh (EPHB1) | %Inh (EPHB2) | %Inh (EPHB3) | %Inh (EPHB4) | %Inh (EPHB6) | %Inh (ERBB2) | %Inh (ERBB3) | %Inh (ERBB4) |
| --- | --- | --- | --- | --- | --- | --- | --- | --- | --- | --- |
| Cc1ccccc1CC(=O)N1CCc2cc(-c3cn(C)c4ncnc(N)c34)ccc21 [GSK2603346] | 0% | 5% | 8% | 0% | 0% | 0% | 53% | 8% | 0% | 32% |
| Cc1nn2c(=O)cc(N3CCO[C@H](C)C3)nc2n1Cc1cccc(Cl)c1Cl [GSK2373693] | 0% | 2% | 3% | 66% | 0% | 5% | 3% | 0% | 0% | 0% |
| Nc1ncc(-c2cn[nH]c2)c2scc(-c3ccc4c(c3)CCN4C(=O)Cc3ccccc3)c12 [GSK2593067] | 0% | 14% | 5% | 0% | 0% | 0% | 97.6% | 0% | 0% | 0% |
| CN1CCN(Cc2ccc(NC(=O)Nc3ccc(N(C)c4ccnc(Nc5ccc(CS(C)(=O)=O)cc5)n4)cc3)cc2)CC1.Cl [GW827654] | 10% | 77% | 11% | 28% | 0% | 0% | 94.5% | 48% | 45% | 33% |
| CC(=O)Nc1cn2nc(Oc3cccc(NC(=O)c4cccc(C(F)(F)F)c4)c3)ccc2n1 | 7% | 99.5% | 95.1% | 98.6% | 5% | 90.9% | 98.1% | 6% | 41% | 4% |
| Cc1ccc(C)c(NC(=O)Nc2ccc(C)c(-c3ccc(C(=O)Nc4ccncc4)cc3)c2)c1 [GSK1398473] | 3% | 46% | 23% | 32% | 12% | 14% | 0% | 0% | 0% | 44% |
| COc1cccc(C2=C(Nc3cccc(O)c3)C(=O)NC2=O)c1 [SB-390771] | 10% | 18% | 11% | 16% | 31% | 16% | 49% | 23% | 0% | 2% |
| CN(C)c1ncnc2nc[nH]c12 [SKF-31736] | 0% | 0% | 0% | 0% | 0% | 0% | 0% | 24% | 13% | 0% |
| COc1ccc(C)c(Nc2ccnc(Nc3ccc(-c4cnc[nH]4)cc3)n2)c1.Cl [GW784041] | 6% | 26% | 14% | 21% | 17% | 60% | 69% | 0% | 89% | 0% |
| N#Cc1cnc2cc(-c3cnc(CNCCN4CCOCC4)s3)ccc2c1Nc1ccc(Oc2ccccc2)cc1 [GW664114] | 0% | 25% | 0% | 7% | 10% | 10% | 21% | 79% | 100% | 100% |
| Fc1cc(Cl)ccc1Nc1ccnc2cc(-c3ccc(CN4CCSCC4)o3)ccc12 [GW560106] | 0% | 72% | 43% | 19% | 0% | 50% | 91.2% | 44% | 77% | 39% |
| Cc1ccc(O)cc1Nc1ccnc2cc(-c3ccc(CN4CCCCC4)o3)ccc12 [GW557777] | 0% | 99.7% | 100% | 98.9% | 95.3% | 99.7% | 83% | 0% | 7% | 0% |
| O=C(Nc1n[nH]c2nc(-c3cccc(O)c3)ccc12)C1CC1 [SB-711805] | 11% | 30% | 14% | 0% | 1% | 5% | 48% | 0% | 0% | 0% |
| CC(C)NCC(Cc1ccccc1)NC(=O)c1cc(Br)c(-c2ccnc3[nH]ccc23)s1.Cl.Cl (centres unmarked) [GSK1383281] | 0% | 0% | 16% | 0% | 2% | 2% | 6% | 16% | 0% | 10% |
| COC(=O)Nc1nc2ccc(Oc3ccc(CC(=O)Nc4cc(C(F)(F)F)ccc4F)cc3)cc2[nH]1 [GW680903] | 9% | 64% | 32% | 26% | 9% | 20% | 22% | 30% | 12% | 7% |
| Cc1ccc(-c2ccc3occ(-c4ccc(S(C)=O)cc4)c3c2)nn1 (centres unmarked) | 0% | 0% | 0% | 14% | 14% | 6% | 0% | 0% | 0% | 3% |

From article PMC5540273 (PLoS ONE, 2017)
